High-throughput results deposited in PubChem BioAssay by Bradner/Qi Labs at DFCI.
This is one part of a sample in which hits are shown more often than they occur.
CBX7 inh – blocks human CBX7 binding to H3K27me3 peptide. AID 1224903. normalised signal (fraction of DMSO) (no concentration beside the values). 1.1% of 66,000 active. O95931. AlphaScreen His6-CBX7 / biotin-H3K27me3 peptide binding; active compounds read low; in the data active = normalised signal below about 0.5
Target sequence (O95931 whole entry, looked up): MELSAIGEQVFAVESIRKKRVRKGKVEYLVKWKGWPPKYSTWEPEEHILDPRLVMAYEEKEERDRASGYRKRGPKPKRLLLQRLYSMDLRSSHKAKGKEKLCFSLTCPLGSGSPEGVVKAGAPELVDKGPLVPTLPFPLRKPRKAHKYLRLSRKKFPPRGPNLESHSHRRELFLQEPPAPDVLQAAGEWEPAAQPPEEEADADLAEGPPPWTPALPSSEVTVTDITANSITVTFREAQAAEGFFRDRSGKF
Starred values were filed as active, the others as inactive; ! = not confirmed by another sample.

SMILES	CBX7 inh
CCc1ccc(NC2c3ccccc3C(=O)N2c2ccc(Cl)cc2)cc1 (centres undefined)	0.68
O=C(Nc1ccc(F)cc1)C1CCCN(S(=O)(=O)c2ccc(Br)s2)C1 (centres undefined)	1.3
COc1ccc(NC(=O)CCC(=O)Nc2ccc3nc(N4CCN(C)CC4)cc(C)c3c2)cc1OC	1
CCOc1ccccc1Nc1nc(-c2ccncc2)cs1	0.93
CCN(CC)S(=O)(=O)c1ccc(C(=O)Nc2nnc(C(C)C)s2)cc1	1.1
Cc1ccc2c(c1)N(CCC(=O)NCc1cccnc1)C(=O)CO2	0.99
CCN(CCNC(=O)CN1C(=O)COc2ccc(S(=O)(=O)N3CCCC3)cc21)c1ccccc1	0.95
CCOC(=O)c1ccc(NC2c3ncccc3C(=O)N2Cc2ccc(F)cc2)cc1 (centres undefined)	0.45*
Fc1ccc(C(c2ccccc2)N2CCN(CCCc3c[nH]c4ccccc34)CC2)cc1 (centres undefined)	0.51
CCCCCn1c(C2CC(=O)N(c3ccccc3)C2)nc2ccccc21 (centres undefined)	0.91
CCOc1ccc(Nc2nc(-c3sc(NC(=O)c4ccccc4)nc3C)cs2)cc1	0.42*
COc1ccc(OC)c(NC(=O)C2CCCN2S(=O)(=O)c2cccc3cccnc23)c1 (centres undefined)	0.8
CC1CCc2c(oc3ccc(NS(=O)(=O)c4ccc(Br)cc4)cc23)C1 (centres undefined)	1.1
O=C(Nc1nnc(N2CCCCCC2)s1)Nc1ccccc1Cl	0.81
CC(=O)Nc1ccc(C(=O)CSc2n[nH]c(-c3ccncc3)n2)cc1	0.66
CSc1cccc(Nc2cc(C(=O)NCCN3CCCCCC3)c3ccccc3n2)c1	1.1
CCOC(=O)c1[nH]cnc1C(=O)Nc1ccccc1	1
COc1cc(C(=O)NCc2nnc(SCC(=O)Nc3ccc(Cl)cc3)o2)cc(OC)c1OC	0.95
C=CCc1cc(C)ccc1OCC(O)CN1CCN(c2ccccc2)CC1 (centres undefined)	0.38*
COc1ccc(-c2nnc(NC(=O)c3ccc(S(=O)(=O)N4CCCC4)cc3)o2)cc1	0.56
O=C(NCc1ccc(F)cc1)c1cc(-c2ccccc2O)on1	1
Cc1ccc(C)c(N2CCN(C(=O)CC3Sc4ccccc4NC3=O)CC2)c1 (centres undefined)	0.5*
Cc1ccc(S(=O)(=O)c2nc(C)oc2N2CCCCC2)cc1	0.89
O=C(CSc1nc(-c2ccccc2)[nH]c1-c1ccc(F)cc1)Nc1ccc2c(c1)OCCO2	0.82
CCCCN(C)S(=O)(=O)c1ccc(C(=O)Nc2ccccc2-c2nc3ccccc3o2)cc1	1
SMILES	CBX7 inh
O=C(O)c1ccc(-c2nc(-c3ccc(-c4ccccc4)cc3)c(-c3ccc(-c4ccccc4)cc3)[nH]2)cc1	0.54
CCCCCCCCCCOc1ccc(NC(=O)Nc2ccccc2C)cc1	1.1
O=C(Nc1ccc(F)cc1)C(Cc1ccccc1)NS(=O)(=O)c1cccc2cccnc12 (centres undefined)	1.1
O=C(CN1C(=O)c2ccccc2C1=O)Nc1nc(-c2ccc3c(c2)OCO3)cs1	1.1
O=c1[nH]c2ccc(S(=O)(=O)Nc3ccc(F)cc3)cc2[nH]1	1
COc1ccc(CCNc2nc(-c3ccc(Cl)cc3)cs2)cc1OC	0.92
COc1cc(/C=C/c2cc(C(F)(F)F)[nH]c(=O)n2)ccc1OCc1ccccc1F	1
COc1ccc(C2NCCc3c2[nH]c2ccccc32)cc1CSc1nc2ccccc2[nH]1 (centres undefined)	0.89
CCN(CCCNC(=O)CC1Nc2ccccc2NC1=O)c1cccc(C)c1 (centres undefined)	0.64
Cc1cccc2nc(-c3ccsc3)c(Nc3ccc4c(c3)OCO4)n12	0.78
CC(=O)Nc1ccccc1-c1nc2ccc(C(=O)N3CCN(c4ccccn4)CC3)cc2[nH]c1=O	1
CCn1c(SCCC(=O)O)nc2ccccc21	1
O=C(CSc1nc2ccccc2nc1Cc1ccc(F)cc1)NCc1ccccc1	1
COc1ccc(-c2cc(C(F)(F)F)n3nc(C(=O)N4CCCCCC4)cc3n2)cc1OC	1.2
COc1ccc(-c2cn3c(C)c(C(=O)Nc4cccc(OC)c4)sc3n2)cc1	1
COc1ccc(Br)cc1CN(CCc1ccc2c(c1)OCO2)Cc1cccnc1	0.51
COc1ccc(OC)c(-c2nc3ccccc3nc2-c2ccccc2)c1	1.2
COc1ccc(-c2nn(C)c3sc(C(=O)N(C)c4cc(Cl)ccc4C)cc23)cc1OC	0.99
Cc1ccccc1-c1nc(CN2CCCC(C(=O)NCc3ccc(F)cc3)C2)c(C)o1 (centres undefined)	0.99
O=C(Nc1nc(-c2ccccn2)cs1)c1ccc(S(=O)(=O)N2CCCc3ccccc32)cc1	0.89
c1cncc(-c2nc3ccccn3c2Nc2ccc3c(c2)OCCO3)c1	0.9
CCc1nnc(NC(=O)c2ccc(S(=O)(=O)N(CC)CC)cc2)o1	0.1*
N#Cc1nc(COc2ccccc2F)oc1N1CCN(Cc2ccccc2)CC1	0.46*
COC(=O)c1cn(-c2ccccc2)nc1-c1ccc(OC)cc1	1
CCn1c(C(=O)N2CCC(C(=O)NCCN3CCCCCC3)CC2)cc2sccc21	1.1
SMILES	CBX7 inh
Cc1ccc(Cn2cc(C(=O)c3ccccc3)c(=O)c3cc(C)ccc32)cc1	0.44*
COc1ccc(NC(=O)CSc2nc3nc(C)c(Cc4cc(C)ccc4C)c(C)n3n2)cc1OC	0.84
CCOC(=O)c1cnc2ccc(C)cc2c1Nc1ccc(N2CCOCC2)cc1	0.89
CCC(C)NS(=O)(=O)c1ccc2c(c1)CCN2C(=O)C1CC1 (centres undefined)	0.99
Oc1c(Br)cc(CN2CCCCC2)c2cccnc12	0.0057*
Cc1ccc(S(=O)(=O)N(C)c2cccc3cccnc23)cc1	1.1
COc1ccc(-c2nc(-c3ccccc3)c(-c3ccc(F)cc3)[nH]2)c(OC)c1C	0.48*
CCOC(=O)Cc1csc(NC(=O)COc2ccc(Oc3ccc(C)cc3)cc2)n1	1
Brc1ccc(-c2csc(Nc3ccc4c(c3)OCO4)n2)cc1	0.35*!
CCC(=O)NCCCc1nc2ccccc2n1CC(C)C	1.2
CCOc1cc([N+](=O)[O-])cc2c1C(=O)Nc1ccccc1O2	0.88
Clc1ccccc1CNc1ncnc2ccccc12	1.1
c1ccc2c(-c3nc(C4CCCCC4)no3)cc(-c3ccncc3)nc2c1	0.49*
Cc1nn(CC(=O)NCCc2c(C)[nH]c3ccc(OCc4ccccc4)cc23)c(C)c1Cl	0.48*
O=C(CCc1nc2ccccc2n(Cc2ccc(F)cc2)c1=O)NC1CC1	1.1
COc1ccccc1CNC(=O)c1ccc2c(c1)N(Cc1ccccc1Cl)C(=O)CS2	0.99
Oc1cccc2ccc(Nc3ccccn3)nc12	0.0087*
Cc1sc(Nc2ccc(Cl)c(Cl)c2)nc1-c1ccc(Cl)cc1	0.84
COc1cccc(-n2ccnc2SCC(=O)Nc2cc(OC)ccc2OC)c1	0.81
CC(C)(C)C(=O)N1CC(=O)Nc2ccc(Cl)cc2C1c1ccc(F)cc1 (centres undefined)	0.9
COc1ccc(OC)c(NC(=O)c2c(NCc3cccs3)sc3c2CCCCC3)c1	0.43*
CCN1CCN(c2cc(C)c3cc(NC(=O)Cc4cccc(OC)c4)ccc3n2)CC1	1
Cc1ccc(OCC(=O)Nc2cc(-c3nc4ncccc4o3)ccc2C)cc1C	0.96
CC(C)(C)n1cnc2cc(NCc3ccc(Br)cc3)ccc21	0.78
Cc1nc2ccccn2c1-c1csc(Nc2ccc(Br)cc2)n1	1
SMILES	CBX7 inh
Cc1ccccc1-c1nc(CS(=O)(=O)CC(=O)N2CCCCC2)c(C)o1	0.99
Cc1sc2ncnc(NCCC3=CCCCC3)c2c1C	0.76
CCN(CCNC(=O)C1CCN(c2nn3c(=O)cc(C)nc3s2)CC1)c1ccccc1	1.1
Cc1ccc(Nc2nc(-c3sc(N)nc3C)cs2)cc1	0.38*
Cc1ccccc1OCCCC(=O)Nc1nnc(Cc2ccc(Cl)cc2)s1	1
Cc1ccc(C)c(-c2csc(Nc3ccc(Cl)cc3)n2)c1	0.99
